Screens as filed in PubChem.
A selection: hits, their analogues and other compounds. The true share with any hit is near 3.4%.
NR2F2 inh – NR2F2 transcriptional activity inhibitors, primary screen, cell-based, luciferase reporter, HEK293T, luminescence | COUP transcription factor 2 (Homo sapiens), P24468 | HEK293T NGFI-A luciferase reporter | inhibition, % at 8.6 µM | 370,000 compounds, 0.7% hits | AID 686940, 2013;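 active = inhibition above a per-plate cutoff, mean inhibition of test wells between control levels plus 3 SD, cut at about 38% in these data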;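 also: cells cotransfected with COUP-TFII expression vector driving the NGFI-A reporter; 0% = median of COUP-TF2 test wells and 100% = reporter-only cells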
Target sequence (P24468 whole entry, looked up): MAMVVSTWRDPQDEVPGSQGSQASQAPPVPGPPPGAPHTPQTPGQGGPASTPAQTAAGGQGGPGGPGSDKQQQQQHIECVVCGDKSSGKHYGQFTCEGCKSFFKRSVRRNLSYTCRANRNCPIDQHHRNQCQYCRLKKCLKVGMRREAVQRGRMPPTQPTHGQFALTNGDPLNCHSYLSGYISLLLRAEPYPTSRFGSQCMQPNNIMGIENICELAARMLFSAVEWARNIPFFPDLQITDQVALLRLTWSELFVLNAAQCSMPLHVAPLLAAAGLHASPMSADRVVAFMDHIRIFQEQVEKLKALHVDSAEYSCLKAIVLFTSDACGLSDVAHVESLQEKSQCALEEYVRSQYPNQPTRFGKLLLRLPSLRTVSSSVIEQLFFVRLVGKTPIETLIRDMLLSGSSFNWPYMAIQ
H9c2 protect – cardioprotection against H2O2-induced cell death, primary screen, uHTS, H9c2 cells, ATPLite luminescence. H9c2 cardiomyocytes, H2O2 injury protection, 2 h. protection from H2O2 cell death, % at 20 µM. 360,000 compounds, 0.63% hits;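 active = compounds giving at least 50% protection of heart cells from peroxide-induced death in the single-dose screen, raw or plate-pattern-corrected value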;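 also: 0% = DMSO wells with peroxide and 100% = DMSO wells without peroxide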
SMARCA2 act – SMARCA2 (BRM) function activators, primary screen, cell-based, luminescence, high throughput; 370,000 compounds, 1% hits; MG213 cells, MMTV-luciferase reporter, dexamethasone, overnight; activation, % at 9.1 µM; in the data active = activation above about 7.8%;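 also: 0% = vehicle wells and 100% = reference activator wells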
Gli-Sufu block – Gli-Sufu pathway antagonists, primary screen, luciferase luminescence, Sufu-KO-LIGHT cells, uHTS | Sufu-KO-LIGHT fibroblasts, Gli luciferase reporter luminescence | inhibition, % at 5 µM | 340,000 compounds, 0.74% hits | AID 588413, 2011;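 active = inhibition above about 55%, limit read from the data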;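 also: 0% = DMSO-treated cells and 100% = wells with medium but no cells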
GalR3 antagonist – GalR3 antagonists in HEK293 cells, primary screen, cell-based, fluorescence readout | Galanin receptor type 3 (Homo sapiens), O60755 | HEK293 GalR3-CNG cAMP membrane potential fluorescence; galR3 body fused to GalR1 C-terminus | inhibition, % at 3 µM | 360,000 compounds, 0.44% hits | AID 651719, 2012;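 active = inhibition above the screen-wide average plus 3 SD, cut at about 13% in these data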;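 also: forskolin and galanin both at EC90 stimulate the cells; cAMP rise reported by CNG channel membrane potential dye signal; 0% = forskolin plus galanin with DMSO and 100% = forskolin alone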
GAA850 FXN act – FXN promoter activators, primary screen, cell-based, luciferase luminescence, HEK293 lucGAA850; HEK293 lucGAA850 FXN promoter luciferase reporter, 24 h; percent of 10 µM SAHA response; activation, % at 6 µM; 360,000 compounds, 0.56% hits;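 active = activation above the average of all compounds screened plus 3 SD, cutoff fixed separately per campaign, cut at about 7.5% in these data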;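 also: 0% = DMSO wells and 100% = 10 µM SAHA wells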
Starred values were filed as active, the others as inactive; . = no result given.

SMILES	NR2F2 inh	H9c2 protect	SMARCA2 act	Gli-Sufu block	GalR3 antagonist	GAA850 FXN act
Cc1nc2c(c(=O)n1CCC1=CCCCC1)c1nc3ccccc3nc1n2/N=C/c1ccccc1	.	109*	.	9	.	1
Cc1ccc(NC(=O)Nc2ccnc(-c3cccnc3)n2)cc1	8	78*	-2	-22	-3	-3
COc1cc2ccnc(C=O)c2cc1OC	.	56*	.	.	.	3
CCCCCN1CCCCC(NC(=O)C(C)(C)C)C1=O (stereo not drawn)	-6	.	-2	.	.	.
O=C(O)c1cccc(-n2sc3ccccc3c2=O)c1	10	78*	2	-8	-3	1
Cc1cc(C)c2ccc(NN)nc2c1O	-6	79*	5	6	-3	1
CC(C)(C)c1ccc(C(=O)OCC(=O)N2CCC(c3ccccc3)=N2)cc1	-4	-11	-2	0	-4	1
CC(=O)NCCNc1nc2c(-c3ccccc3)nnn2c2ccccc12	-26	55*	3	8	-6	5
O=C(NNC(=O)c1cccnc1SCc1cccc([N+](=O)[O-])c1)c1ccc(F)cc1	7	2	-1	3	0	-5
CCc1ccc(Nc2n[n+](-c3ccccc3)c(-c3cccc(C)c3)s2)cc1	14	-12	-1	70*	-5	-2
CC(C)(C)c1ccc(OCC(=O)Nc2ccc3c4c(cccc24)C(=O)NC3=O)cc1	-10	60*	-3	-4	5	-1
CC(=O)c1cccc(CN2CCN(C(C)C)C(CCO)C2)c1 (stereo not drawn)	7	2	-4	1	7	0
O=C(NNC(=S)NC(=O)c1ccccc1[N+](=O)[O-])c1ccccc1[N+](=O)[O-]	-6	-1	1	5	-10	2
CC(=Nc1ccc(O)cc1)c1sc2ccccc2c1O	-61	-16	1	-52	0	3
O=C(CCCN1C(=O)/C(=C/c2cccs2)SC1=S)NNC(=O)c1cccnc1	10	-2	0	-2	-8	-4
CC(=O)Nc1ccc(S(=O)(=O)N(Cc2cccnc2)Cc2cc3ccccc3[nH]c2=O)cc1	-8	64*	-3	-19	5	-6
COC(=O)[C@]12C[C@H](CC(=O)NCCc3ccccc3OC)C(=O)N(Cc3ccco3)C1=C[C@H](COCc1ccccc1)O[C@@H]2C	4	.	-1	.	.	.
Cc1ccc2[nH]c(=O)c(CN(CCCN3CCOCC3)C(=O)Nc3ccc(Cl)cc3)cc2c1	-7	50*	-3	22	-5	4
Cc1cccc(C(=O)OCC(=O)c2ccc(CC(=O)N3CCOCC3)s2)c1C	-11	-1	-1	10	-3	0
Cc1nnn(-c2nonc2N)c1C(=O)N/N=C/c1ccccc1O	12	54*	-4	35	-1	-1
CCN(c1ccccc1)c1nc2ccsc2c(=O)s1	-4	-8	4	-12	-1	5
O=C(Nc1ccc(N2CCCCC2)cc1)c1ccccn1	.	-21	.	64*	.	-13
CN1CCN(c2ccccc2NC(=O)c2ccc(-c3cccc([N+](=O)[O-])c3)o2)CC1	-2	77*	1	8	-10	5
O=C(N/N=C/c1cccc2nccnc12)c1ccncc1	13	65*	-1	-4	2	-1
CCC(CO)NCc1cc(OC)c(OCC(=O)NCCc2ccccc2)cc1Br (stereo not drawn)	-1	10	8.3*	2	-2	-7
SMILES	NR2F2 inh	H9c2 protect	SMARCA2 act	Gli-Sufu block	GalR3 antagonist	GAA850 FXN act
C[C@@H]1CN([C@@H](C)CO)C(=O)CCCn2cc(nn2)CO[C@H]1CN(C)C(=O)c1ccc(N2CCN(C)CC2)cc1	6	.	-1	.	0	.
Cc1[nH]c2ccccc2c1/C=N/NC(N)=S	14	3	-2	-4	6	0
CCC(=O)N1CCN(c2ccccc2NC(=O)COc2cc(C)ccc2C(C)C)CC1	-9	55*	-1	13	-9	-9
O=[N+]([O-])c1ccc(-c2nc(Nc3ccc(O)cc3)c3ccccc3n2)cc1	-7	52*	-4	14	-8	1
O=c1cc(-c2ccc([N+](=O)[O-])cc2)c2ccc(O)cc2o1	-6	60*	-3	-18	-3	1
Cc1ccc2nsnc2c1S(=O)(=O)N(Cc1ccco1)Cc1cc2cccc(C)c2[nH]c1=O	.	73*	.	8	.	-3
C[C@@H]1CCN(C2CC2)S(=O)(=O)c2ccc(N3CCC[C@@H]3C)cc2O1	1	.	-2	.	.	.
CN(C)C1=NC[C@H](Cc2ccccc2)N1CCc1cccc(F)c1	-3	-11	1	13	6	-1
COc1cccc(NC(=O)CN(C)C(=O)Cc2n[nH]c(=O)c3ccccc23)c1	2	79*	-4	-15	2	3
CC(C)CNC(=O)OCc1cn(Cc2ccccc2C(F)(F)F)nn1	-2	.	0	.	.	.
COC(=O)[C@H](CC(C)C)N(CCCc1cn(CC2CCCCC2)nn1)S(=O)(=O)c1ccccc1Br	30	.	-5	.	.	.
O=C(Cc1ccccc1)Nc1cccc(-c2nnc(-c3ccco3)o2)c1	10	-20	-1	17	1	5
CCN1CCN(C(=O)CCc2nc3ccccc3c(=O)[nH]2)CC1	-13	50	3	6	-5	1
O=C1NC[C@H](c2ccccc2)OC(=O)[C@H](Cc2ccc(F)cc2)C/C=C\C[C@@H]1CC(=O)N(CCO)Cc1ccccc1	-7	30	1	1	-5	0
CCc1nnc(NC(=O)CSc2nnc(CNc3ccc(OC)cc3)n2CC)s1	11	27	4	-2	1	0
c1ccc(-c2cn3ccccc3n2)cc1	-39	-13	7.9*	-85	-2	4
Cc1cc(C)cc(NC(=O)CSc2nnnn2-c2cccnc2)c1	26	9	-2	-5	-9	1
C[C@H](O)[C@@H]1CN2CCc3ccc(-c4ccc5c(c4)OCO5)cc3[C@@H]2C[C@@H]1N(C)C(=O)Nc1ccccc1	-1	.	6	.	.	.
C[C@@H]1CN([C@@H](C)CO)S(=O)(=O)c2ccc(Br)cc2O[C@@H]1CN(C)S(=O)(=O)c1ccc(F)cc1	-6	.	-4	.	-4	.
CC(C)C[C@@]12C(=O)N(c3cccc(Cl)c3)C(=O)N1[C@H](c1ccc(Cl)cc1)[C@@H]1C(=O)N(C3CCCCC3)C(=O)[C@@H]12	-2	1	1	0	-3	5
Cc1cccc(NC(=O)CCC(=O)N/N=C/c2cc([N+](=O)[O-])ccc2O)c1	-6	58*	1	-4	-3	0
CCOc1ncccc1C(=O)Nc1cccc(-c2nc3cccnc3s2)c1	-20	64*	-5	-12	-11	3
O=C(NCCc1c[nH]c2ccccc12)OCc1cn(Cc2cccc(F)c2)nn1	-20	.	0	.	.	.
